This note sets out measurements from PubChem BioAssay AID602281 (The Scripps Research Institute Molecular Screening Center, 2012).

Out of some 360,000 compounds screened, about 2,900 (0.81%) were called active. The list comes from a sample in which actives are over-represented; it also holds similar structures and randomly drawn compounds. Values without a mark were called inactive.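 How the source made its calls: active means inhibition above the mean inhibition across every tested compound plus 3 SD (cut at about 22% in these data); inactive means the rest.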

The target of this experiment is Perilipin-5 (Homo sapiens) + 1-acylglycerol-3-phosphate O-acyltransferase ABHD5 (Homo sapiens) (UniProt Q00G26+Q8WTS1). As to the kind of experiment: blockers of ABHD5 binding to perilipin-5 – cell lysate, split luciferase complementation, luminescence, primary screen (AID 602281).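 Further: 0% = DMSO only wells and the 100% control is not disclosed.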 Conditions: Split G. princeps luciferase complementation, 4 h, at 4 µM, hits give high values.
Perilipin-5 (Homo sapiens) + 1-acylglycerol-3-phosphate O-acyltransferase ABHD5 (Homo sapiens), sequence (Q00G26 whole entry, looked up): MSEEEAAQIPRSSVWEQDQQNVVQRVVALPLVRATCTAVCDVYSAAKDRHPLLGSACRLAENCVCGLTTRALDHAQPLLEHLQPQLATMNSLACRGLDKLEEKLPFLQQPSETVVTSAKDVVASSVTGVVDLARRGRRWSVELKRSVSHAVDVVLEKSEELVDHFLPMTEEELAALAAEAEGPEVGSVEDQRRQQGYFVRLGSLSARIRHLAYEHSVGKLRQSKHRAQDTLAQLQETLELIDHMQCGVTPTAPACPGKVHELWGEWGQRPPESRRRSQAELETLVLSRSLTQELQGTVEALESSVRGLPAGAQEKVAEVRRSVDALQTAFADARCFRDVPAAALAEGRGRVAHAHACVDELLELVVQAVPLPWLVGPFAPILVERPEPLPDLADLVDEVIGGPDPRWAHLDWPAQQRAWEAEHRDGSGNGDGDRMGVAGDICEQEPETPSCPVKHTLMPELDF
Perilipin-5 (Homo sapiens) + 1-acylglycerol-3-phosphate O-acyltransferase ABHD5 (Homo sapiens), sequence (Q8WTS1 whole entry, looked up): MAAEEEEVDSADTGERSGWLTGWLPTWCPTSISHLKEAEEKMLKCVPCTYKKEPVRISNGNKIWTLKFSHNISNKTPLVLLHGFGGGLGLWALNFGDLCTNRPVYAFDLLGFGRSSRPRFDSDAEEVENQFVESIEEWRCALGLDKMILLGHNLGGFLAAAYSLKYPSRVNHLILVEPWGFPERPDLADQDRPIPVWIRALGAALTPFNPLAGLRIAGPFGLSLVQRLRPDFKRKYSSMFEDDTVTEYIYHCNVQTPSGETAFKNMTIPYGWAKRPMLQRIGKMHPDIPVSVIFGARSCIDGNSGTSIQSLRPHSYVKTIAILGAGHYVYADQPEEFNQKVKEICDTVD
Take `CCN(C(=O)c1ccc(Br)cc1)c1ccccc1`: the inhibition is 0.98%. Under `Cc1ccc(NC(=O)Cn2c(C)csc2=O)cc1` stands 0%; under `COc1ccccc1-n1nnnc1S(=O)(=O)Cc1ccc(Cl)cc1`, 27.5% (active); under `CC1CCCN(CCCNC(=O)CN2C(=O)COc3ccc(S(=O)(=O)N4CCOCC4)cc32)C1` (configuration not stated), -1.77%.

For `CCN1CCN(CCNC(=O)c2ccc3c(c2)NC(=O)/C(=C\c2cccc(Cl)c2)S3)CC1`, the inhibition is 12.3%.

For the molecule `N#C/C(=C(\O)C(F)(F)F)c1nnc2n1CCCCC2`, the inhibition is 4.79%. In the case of `CCN(C(=O)CSc1nc(N)cc(=O)[nH]1)C1CCS(=O)(=O)C1` (configuration not stated) it was -2.61%; in that of `CCOc1ccc(NC(=O)C(C)N2C(=O)c3ccccc3C2=O)cc1` (configuration not stated), -3.97%. In the case of `COc1ccc(CN2CCC(C)(Oc3cccc(F)c3)C2)c2ccccc12` (configuration not stated) it was 1.04%; in that of `C=CCNC(=O)/C=C/c1ccc(C(C)C)cc1`, -1.9%; in that of `CN1CCC[C@@H]1CCO[C@](C)(c1ccccc1)c1ccc(Cl)cc1`, 24.5% (active). For the molecule `NC[C@H](Cc1ccccc1)NCCc1cc(C(F)(F)F)cc(C(F)(F)F)c1`, the inhibition was 5.8%. Under `CSc1ccccc1OCc1cc(C(=O)N2C[C@H]3CC[C@H]2C3)no1` stands -0.37%; under `Cc1cc2nc(-c3ccc(F)cc3)c(Cc3ccsc3)n2c(C)c1Br`, -2.1%; under `Cc1ccc(N(C(=O)c2ccc(CN3CCOCC3)o2)C(C(=O)NCCC(C)C)c2cccs2)c(C)c1` (configuration not stated), 5.44%. In the case of `Cc1nc(-c2ccccc2)sc1-c1nc(-c2ccccc2)ncc1S(=O)(=O)c1ccccc1`, the inhibition was 2.52%. In the case of `Cc1cccc(C(=O)Nc2ccc(Oc3cnccn3)cc2)c1` it was 3.4%; in that of `CSc1nc(N(C)NC(=O)c2cccc(C)c2)c2ccccc2n1`, -6.13%; in that of `NC(=O)COc1ccc(C23CC4CC(CC(C4)C2)C3)cc1`, -7.75%.

On to `CC(C)(O)C#Cc1ccc(CN2CCC(CO)(CCc3ccccc3)CC2)cc1`, for which the inhibition is -5.13%.

In the case of `COCCNC(=O)CN(Cc1ccco1)C(=O)CCC(=O)Nc1nccs1`, the inhibition was 7.43%. Under `NC(=O)c1nsc(C(=O)N(CC(=O)NCc2ccc(F)cc2)Cc2ccco2)c1N` stands 36% (active); under `CCn1c(SCC(=O)Nc2cc(C)ccc2C)nnc1-c1cnccn1`, 7.43%; under `CCc1ccc(-c2cc(C(=O)NN3CCN(C)CC3)c3ccccc3n2)cc1`, 11.1%. Under `O=C(NCCOCc1ccc(Cl)cc1)c1ncn[nH]1` stands 24.2% (active); under `Fc1ccc(Nc2nnns2)cc1`, -1.08%. Turning to `COc1ccc(/C(O)=C2/C(=O)C(=O)N(c3nc(C)c(C)s3)C2c2ccco2)cc1` (configuration not stated), the inhibition was 6.99%.

As to `O=C(O)c1ccc(S(=O)(=O)N2CCC(Cc3ccccc3)CC2)cc1`, the inhibition is -8.86%. In the case of `Cc1cc(NC(=O)COC(=O)COc2ccc(Cl)cc2C)c([N+](=O)[O-])cc1C`, the inhibition is 4.5%.

With `O=C(c1cc2sccc2n1Cc1ccc(F)cc1)N1CCc2ccccc21`, the inhibition is -4.45%. In the case of `N#Cc1ccc(C(=O)OCC(=O)NC(=O)NC2CCCCC2)cc1` it was -1.6%. Under `O=C(O)c1ccc2c(c1)C(=O)N(c1ccc(/C=C/C(=O)c3ccccc3)cc1)C2=O` stands 50.4% (active); under `COC(=O)c1ccc(COC(=O)C2CCN(S(=O)(=O)c3c(Cl)cccc3Cl)CC2)o1`, 1.49%; under `O=C1c2cccnc2C(Nc2ccc(S(=O)(=O)N3CCCCCC3)cc2)N1Cc1ccccc1` (configuration not stated), -3.06%. Under `Cc1cc(C)c(NC(=O)C[N+](C)(C)CC(O)COc2cccc3ccccc23)c(C)c1` (configuration not stated) stands 33% (active); under `Cc1c(C)c2c(OCC(=O)N[C@@H](C(=O)O)c3ccccc3)cc3c(c2oc1=O)CCC(C)(C)O3`, 9.96%. For `COc1ccc(CNC(=O)C(c2ccc(O)cc2)N(Cc2ccco2)C(=O)c2snc(C(N)=O)c2N)cc1` (configuration not stated), the inhibition is -11.3%. Regarding `COC(=O)c1c(C)oc2ccc(N(C(=O)Oc3ccccc3)S(=O)(=O)c3ccccc3)cc12`, the inhibition was -1.45%. Under `Cc1cc(SCC(=O)NCCN2C(=O)CSC2=O)nc2ccccc12` stands 1.93%; under `CCOC(=O)C(Cc1ccc(N)cc1)N1C(=O)c2ccccc2C1=O` (configuration not stated), -1%; under `O=C(/C=C/c1ccc(Cl)c([N+](=O)[O-])c1)c1ccc(O)cc1`, 67.9% (active). Under `O=C(CC(=O)c1cccnc1)c1ccccc1` stands -23.9%; under `COc1cc(CNCCN(C)C)ccc1OCc1c(F)cccc1Cl`, 11.6%.

On to `COC(=O)CCCC1=CC2=C(c3ccccc3)C(=O)C(C)(OC(=O)C3CCCC3)C(=O)C2=CN1c1ccc(OC)cc1` (configuration not stated), for which the inhibition is 3.52%. Turning to `COc1cc2c(C(=O)N(C)c3cc(Cl)ccc3OC)cn(C)c(=O)c2cc1OC`, the inhibition was -8.81%. Consider `COC(=O)c1cnn2c(C(F)(F)F)cc(-c3ccco3)nc12`, for which the inhibition was 32.2% (active). In the case of `Cc1[nH]c(C)c(S(=O)(=O)N2CCN(c3cccc(C(F)(F)F)c3)CC2)c1C(=O)N1CCCCC1` it was -3.87%; in that of `Nn1c(SCC(=O)NC2CCCc3ccccc32)nnc1C1CC1` (configuration not stated), 10.4%; in that of `CCN(c1ccc2c(c1)OCO2)S(=O)(=O)c1cc(Br)cc2c1N(C(=O)C1CC1)CC2`, -5.83%. On to `Cc1ccc(NC(=O)c2cc(-c3ccc(C)o3)nc3ccccc23)nc1`, for which the inhibition is 29% (active).

In the case of `CC1CCCN(CC(=O)Nc2cc(Cl)ccc2Oc2ccccc2)C1` (configuration not stated), the inhibition was -6.16%. As to `COC(=O)[C@@]1(Cc2ccc(F)cc2)[C@H]2c3cc(C(=O)N4CCCC4)n(Cc4ccc(OC(F)(F)F)cc4)c3C[C@H]2CN1C(=O)c1ccccc1`, the inhibition was 22.3% (active). As for `CCCC(C(=O)OCCN(CC)CC)(c1ccccc1)c1ccccc1`, the inhibition is 6.21%. In the case of `Cn1c2ccccc2c2cc(/C=C(\NC(=O)c3ccccc3)C(=O)NCC(=O)O)ccc21` it was 4.74%; in that of `Cc1ccc2cc3cc(C(=O)N4CCCCCC4)oc3nc2c1`, 0.91%. Regarding `COc1ccc(S(=O)(=O)N2CCCCC2)cc1NC(=O)C1CC(=O)N(c2ccc3c(c2)OCCO3)C1` (configuration not stated), the inhibition was 12.7%. In the case of `C/C(=N\NS(=O)(=O)c1ccc(Cl)cc1)c1ccc(NC(=O)c2ccco2)cc1` it was -4.17%.

As a reminder, the inhibition is the change of the read-out against control, counted positive when it falls.
